Common to all, as to assay: NCI-60 one-dose screen, 48 h (100 = growth as untreated, 0 = no growth, -100 = all killed)
One assay deals with BT-549 breast. The following applies: 10 µM unless noted.
Another assay concerns MDA-MB-435 melanoma. The settings on record: 10 µM unless noted.
The test system of the next assay is SW-620 colon. The settings on record: 10 µM unless noted.
In a further assay the test system is MCF7 breast. The settings on record: 10 µM.
Another assay relates to HCT-116 colon. The following applies: 10 µM unless noted.
The test system of another assay is HCC-2998 colon. The following applies: 10 µM unless noted.
For another assay, the system named is KM12 colon. The settings on record: 10 µM unless noted.

Each structure is given as a SMILES string. The panel holds about 83,000 compounds, 20% with a hit somewhere; the sample as a whole holds those more often.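 A percent growth of 40 corresponds to 60% growth inhibition; 0 means no net growth; -100 means all cells died. Active threshold: below 10.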 Unmarked numbers belong to inactive results. The source made the active and inactive calls.

Turning to `COc1ccc(/C=C2\N=C(c3ccccc3)N(c3ccc(-c4nc5ccc(C)cc5s4)cc3)C2=O)cc1`, the growth in the assay with BT-549 breast is 92.8%; with MDA-MB-435 melanoma, 86.9%; in the assay with SW-620 colon, 101%; in the assay with MCF7 breast, 77.1%; in the assay with HCT-116 colon, 85.9%; in the assay on HCC-2998 colon it was 96%. Moreover, the growth in the assay with KM12 colon is 72.1%.

For the compound `NCCNc1nc2ccccc2c2c(=O)c3cc(F)cc(Cl)c3sc12`, the growth in the assay on BT-549 breast was 84.8%; with MDA-MB-435 melanoma, -95.2% (active); in the assay on SW-620 colon, -78.9% (active); in the assay on MCF7 breast it was -91.6% (active); in the assay with HCT-116 colon it was -89.6% (active); in the assay with HCC-2998 colon, 16.2%.

Turning to `COc1cc(/C=C2\CN(C)C/C(=C\c3cc(CN4CCCC4)c(O)c(OC)c3)C2=O)cc(CN2CCCC2)c1O`, the growth is 94.1% in the assay with BT-549 breast; 67.6% with MDA-MB-435 melanoma; 54.5% in the assay on SW-620 colon; 26.3% with MCF7 breast; 40.4% with HCT-116 colon; 96% in the assay with HCC-2998 colon.

Regarding `COc1ccc(-c2nc(-c3ccccc3)c(-c3ccccc3)[nH]2)cc1OC1CCCCC1`, the growth with BT-549 breast was 118%; in the assay on MDA-MB-435 melanoma, 84.8%; in the assay with SW-620 colon, 88.8%; in the assay on MCF7 breast, 73.6%; in the assay with HCT-116 colon, 88.4%; with HCC-2998 colon it was 90.8%.

Consider `CN(C)CCCNCc1ccc(-c2ccc(F)c(Cl)c2)o1`, for which the growth in the assay with BT-549 breast was 76.6%; with MDA-MB-435 melanoma, -41.6% (active); in the assay with SW-620 colon, -45% (active); in the assay on MCF7 breast, -33% (active); in the assay with HCT-116 colon, 12.3%; in the assay on HCC-2998 colon it was -90.2% (active).

As for `O=C(CN1C=NC2C(N3CCOCC3)=NC=NC21)c1cccc2ccccc12` (configuration not stated), the growth is 109% with BT-549 breast; 99.3% with MDA-MB-435 melanoma; 96% with SW-620 colon; 89.3% with MCF7 breast; 102% in the assay with HCT-116 colon; 120% in the assay on HCC-2998 colon.

For `Nc1ccn(C2O[C@H](CO)[C@@H](O)[C@H]2O)c(=O)n1` (some centres not stated), the growth with BT-549 breast is 111%; in the assay with MDA-MB-435 melanoma it was 88.8%; in the assay on SW-620 colon, 72.7%; in the assay on MCF7 breast, 63.1%; with HCT-116 colon, 64.4%; in the assay with HCC-2998 colon, 99%. In the assay on KM12 colon, the growth is 72.1%.

As to `Clc1ccc(COc2ccc(Nc3ncnc4onc(-c5ccccc5)c34)cc2)cc1`, the growth in the assay with BT-549 breast was 89.1%; in the assay on MDA-MB-435 melanoma, 73.1%; with SW-620 colon, 68.1%; in the assay with MCF7 breast, 75.9%; with HCT-116 colon it was 72.1%; in the assay with HCC-2998 colon, 106%.

Regarding `NC(CCl)=NCCC[C@H](N)C(=O)O`, the growth was 129% in the assay with BT-549 breast; 100% in the assay with MDA-MB-435 melanoma; 100% in the assay on SW-620 colon; 84.8% in the assay on MCF7 breast; 99% with HCT-116 colon; 99.9% with HCC-2998 colon.

Regarding `CN(C)CCNc1cc(-c2ccccc2)nc2ccccc12`, the growth in the assay with BT-549 breast is -77.8% (active); with MDA-MB-435 melanoma, -55.1% (active); in the assay on SW-620 colon it was -79.8% (active); with MCF7 breast it was -24.6% (active); with HCT-116 colon, -71.4% (active); in the assay with HCC-2998 colon, -81.4% (active). For the same compound, the growth with KM12 colon was -23.8% (active).

For `Cc1ccc(CN2CCC(C(=O)Nc3ccc(-c4cc5ccccc5[nH]4)cc3)CC2)o1`, the growth is 72.5% in the assay with BT-549 breast; 58.9% with MDA-MB-435 melanoma; 66% in the assay on SW-620 colon; 64.1% with MCF7 breast; 49.9% in the assay on HCT-116 colon; 79.4% in the assay with HCC-2998 colon.

As for `O=C1Nc2ccccc2/C1=C/c1cccs1`, the growth was 88.5% with BT-549 breast; 104% with MDA-MB-435 melanoma; 98.3% with SW-620 colon; 60.8% in the assay on MCF7 breast; 99.9% with HCT-116 colon; 91.4% in the assay on HCC-2998 colon. Besides, the growth in the assay with KM12 colon is 77.1%.

On to `CN1CCN(Cc2ccc(C(=O)Nc3cncc(C#Cc4cnc5cccnn45)c3)cc2C(F)(F)F)CC1`, for which the growth in the assay with BT-549 breast was 78.3%; in the assay on MDA-MB-435 melanoma, 57.7%; in the assay on SW-620 colon, 21.8%; with MCF7 breast, 20.4%; with HCT-116 colon it was 13%; with HCC-2998 colon it was 90%.

With `CCN(CC)c1cc(C)c2cc(NC(=O)c3cccc(OC)c3)ccc2n1`, the growth was 80.9% in the assay on BT-549 breast; 74.2% with MDA-MB-435 melanoma; 64.9% in the assay with SW-620 colon; 73.1% in the assay on MCF7 breast; 70.1% in the assay with HCT-116 colon; 91.3% in the assay on HCC-2998 colon.

In the case of `COc1cc(/C=C2\Oc3cc(OCCCN4CCCC4)ccc3C2=O)cc(OC)c1`, the growth with BT-549 breast is 78.3%; in the assay on MDA-MB-435 melanoma, 78.9%; in the assay with SW-620 colon it was 5.52% (active); with MCF7 breast, 4.85% (active); in the assay on HCT-116 colon, -67.3% (active); in the assay on HCC-2998 colon, 75.7%.

As to `O=c1cc(NC2CCN(CCCc3ccccc3)CC2)c2cc(Cl)ccc2o1`, the growth was 17.8% in the assay with BT-549 breast; -8.02% (active) with MDA-MB-435 melanoma; 6.98% (active) with SW-620 colon; 3.46% (active) with MCF7 breast; 8.12% (active) with HCT-116 colon; -6.89% (active) with HCC-2998 colon.

With `CCOc1c(Br)cc(C2C(C(=O)OC)=CN(C)C=C2C(=O)OC)cc1OC`, the growth with BT-549 breast was 78.1%; in the assay with MDA-MB-435 melanoma it was 47.3%; with SW-620 colon it was 58%; with MCF7 breast it was 35.9%; in the assay with HCT-116 colon, 59%; in the assay with HCC-2998 colon it was -77.5% (active).

As for `OC(c1ccccc1)c1nnc(SCc2ccccc2)n1Cc1ccccc1` (configuration not stated), the growth with BT-549 breast is 88.4%; in the assay with MDA-MB-435 melanoma, 97.8%; in the assay with SW-620 colon it was 105%; in the assay on MCF7 breast, 92.9%; with HCT-116 colon, 92.2%.

As for `COc1ccc(-c2nnc(COc3ccc(C(=O)/C=C/c4ccco4)cc3)o2)cc1`, the growth in the assay on BT-549 breast was 79.2%; in the assay on MDA-MB-435 melanoma, 10.9%; in the assay on SW-620 colon it was 31%; in the assay on MCF7 breast, 19.6%; with HCT-116 colon, -10.2% (active); in the assay on HCC-2998 colon, 98.2%.

These data come from PubChem BioAssay (NCI).
